# Test results taken from PubChem BioAssay AID2071 (Sanford-Burnham Center for Chemical Genomics, 2009).
# The whole screen tested about 280,000 compounds, of which about 1,700 (0.61%) were called active. Cut-off read from the data, not from the text of the source: active = inhibition mostly above about 24% (no sharp cut-off); inactive = mostly below about 32%. The list comes from a sample in which actives are over-represented; it also holds similar structures and randomly drawn compounds.
# Assay: NALP1 inflammasome inhibitors in reconstituted yeast, colorimetric, S. cerevisiae, triplicate retest (AID 2071)
# Conditions: S. cerevisiae NALP1/ASC/caspase-1 growth, X-gal OD620, 72 h, stronger effect = higher value
compound,measurement,setting,value
Cc1ccnc(N2C(=O)c3ccc([N+](=O)[O-])cc3C2=O)c1,inhibition,at 10 µM unless noted,4.8% (inactive)
O=C(C1=C[C@H](C2CC2)C[C@H](OCc2ccc(CO)cc2)O1)N1CCN(Cc2ccccc2)CC1,inhibition,at 10 µM unless noted,-5.8% (inactive)
O=C(NCc1ccccc1)C1=C[C@@H](c2ccc(C(F)(F)F)cc2)C[C@@H](OCc2ccc(CO)cc2)O1,inhibition,at 10 µM unless noted,-7.3% (inactive)
O=C(C1=C[C@H](c2ccc(C(F)(F)F)cc2)C[C@H](OCc2ccc(CO)cc2)O1)N1CCN(Cc2ccccc2)CC1,inhibition,at 10 µM unless noted,26.9% (active)
CCN1C(=NCC(C)C)N[C@@H](CCc2ccccc2)[C@H](C(=O)NCC(C)C)[C@H]1C,inhibition,at 10 µM unless noted,-12.1% (inactive)
CCC(CC)c1nnc(NC(=O)C2CCN(C(=O)c3ccco3)CC2)s1,inhibition,at 10 µM unless noted,-1% (inactive)
CC(=O)N1CCN(CC(C)(C)NS(=O)(=O)c2ccc(C)cc2)CC1,inhibition,at 10 µM unless noted,-1% (inactive)
COc1ccc(NC(=O)c2sc3nc(C)nc(N4CCN(c5ccccn5)CC4)c3c2C)c(OC)c1,inhibition,at 10 µM unless noted,-10.9% (inactive)
CC1(C)CCSC(/C=C/c2ccccc2)=N1,inhibition,at 10 µM,53.2% (active)
same,inhibition,"triplicate retest, at 20 µM",102%
CN(C)CCOC1c2ccccc2-c2ccccc21,inhibition,at 10 µM unless noted,6% (inactive)
CCCCCCCCCCOC(=O)Cn1c(COc2ccc(C)cc2)[n+](C)c2ccccc21,inhibition,at 10 µM unless noted,24.8% (active)
Cc1ccc(OCc2nc3ccccc3n2C)cc1,inhibition,at 10 µM unless noted,33.1% (inactive)
CCCCOC(=O)Cn1c(=O)n(CC(=O)OCCCC)c2cc(C)ccc21,inhibition,at 10 µM unless noted,-1% (inactive)
CCCCCCCCCCOC(=O)Cn1c(COc2cccc(OC)c2)[n+](C)c2ccccc21,inhibition,at 10 µM unless noted,36.3% (active)
COc1cccc(OCC(=O)Nc2ccccc2C(N)=O)c1,inhibition,at 10 µM unless noted,1.7% (inactive)
CCCCOC(=O)Cn1c(=N)n(CCN(CC)CC)c2ccccc21,inhibition,at 10 µM unless noted,2.6% (inactive)
O=C(Nc1cccc([N+](=O)[O-])c1)N1CCc2ccccc2C1,inhibition,at 10 µM unless noted,7.7% (inactive)
Oc1c(Cl)cc(Cl)cc1/C=N/c1ncn[nH]1,inhibition,at 10 µM unless noted,15.3% (inactive)
CC/C(=N\NC(=O)c1c(C)nc2ccccn12)c1ccc(Cl)cc1,inhibition,at 10 µM unless noted,8.5% (inactive)
CCOc1ccc(N(CC(=O)NCCOc2ccccc2OC)S(=O)(=O)c2ccccc2)cc1,inhibition,at 10 µM unless noted,3% (inactive)
CN(C)c1ccc(-c2nnc(-c3cccnc3)o2)cc1,inhibition,at 10 µM unless noted,-3.5% (inactive)
O=C(NCc1cccc(C(F)(F)F)c1)c1cccc(S(=O)(=O)N2CCN(Cc3ccccc3)CC2)c1,inhibition,at 10 µM unless noted,9.8% (inactive)
CCn1c(=O)c(C(=O)NCc2ccc3c(c2)OCO3)c(O)c2ccccc21,inhibition,at 10 µM unless noted,4.6% (inactive)
Nc1ccccc1SCc1cc([N+](=O)[O-])cc2c1OCOC2,inhibition,at 10 µM unless noted,23.8% (active)
CC(O)C(NS(=O)(=O)c1ccc(Cl)cc1)C(=O)OCc1cc([N+](=O)[O-])cc2c1OCOC2 (stereo not given),inhibition,at 10 µM unless noted,9.8% (inactive)
CCS(=O)(=O)c1cc([N+](=O)[O-])c(Sc2ccccc2N)s1,inhibition,at 10 µM unless noted,6.4% (inactive)
O=S(=O)(NC1CC1)c1ccc(F)c(F)c1,inhibition,at 10 µM unless noted,3% (inactive)
CN(C)[C@@H]1C(=O)C(C(N)=O)=C(O)[C@@]2(O)C(=O)C3=C(O)c4c(O)ccc(Cl)c4[C@@H](O)[C@H]3C[C@@H]12,inhibition,at 10 µM unless noted,136% (active)
O=C(N/N=C/c1ccccn1)c1cccc(NC(=O)c2ccc(Cl)cc2)c1,inhibition,at 10 µM unless noted,8.8% (inactive)
S=C(NCCCc1ccccc1)Nc1ccc(Br)cc1,inhibition,at 10 µM unless noted,13% (inactive)
COc1ccc(C(=O)C2CCCN(C(=O)c3ccc(OC)o3)C2)c(C)c1 (stereo not given),inhibition,at 10 µM unless noted,14.5% (inactive)
CCC(=O)Nc1cc(C(F)(F)F)ccc1N1CCCC1,inhibition,at 10 µM unless noted,9% (inactive)
CC(C)CC(=O)Nc1cc(C(F)(F)F)ccc1N1CCOCC1,inhibition,at 10 µM unless noted,39.4% (active)
CC(Sc1nncn1C)C(=O)Nc1cc(C(F)(F)F)ccc1N1CCOCC1 (stereo not given),inhibition,at 10 µM unless noted,6.8% (inactive)
CC(=O)c1ccc(NC(=O)c2cc(-c3cccs3)on2)cc1,inhibition,at 10 µM unless noted,27.2% (inactive)
CN(C)CCCN(C(=O)c1ccc(S(=O)(=O)N2CCCCCC2)cc1)c1nc2ccc(Br)cc2s1,inhibition,at 10 µM unless noted,40.2% (active)
CCN(CC)CCN(C(=O)c1ccc(S(=O)(=O)N2CCOCC2)cc1)c1nc2cc3c(cc2s1)OCCO3,inhibition,at 10 µM unless noted,6.8% (inactive)
CN(C)CCCN(C(=O)c1ccc(S(=O)(=O)N2CCCc3ccccc32)cc1)c1nc2ccc(F)cc2s1,inhibition,at 10 µM unless noted,33.1% (inactive)
O=C(N/N=C/c1ccccc1O)C1CCCC1,inhibition,at 10 µM unless noted,-5.6% (inactive)
COc1ccc(N(C)S(=O)(=O)c2ccc3c(c2)CC(C)N3C(=O)C2CC2)c(OC)c1 (stereo not given),inhibition,at 10 µM unless noted,10.4% (inactive)
O=C(Nc1ccc(NC(=O)c2cccs2)cn1)c1ccco1,inhibition,at 10 µM unless noted,-12.5% (inactive)
O=C(Nc1ccccc1)c1ccc(NC(=O)c2cccs2)cc1,inhibition,at 10 µM unless noted,1.7% (inactive)
O=C(Nc1ccnc(-c2ccncc2)n1)c1cccs1,inhibition,at 10 µM unless noted,37.8% (active)
CN1C(CC(=O)Nc2ccc(Br)cc2)c2ccccc2CC1(C)C (stereo not given),inhibition,at 10 µM unless noted,34.1% (active)
CN1CCN(NC(=O)Nc2ccc(Br)cc2)CC1,inhibition,at 10 µM unless noted,9.6% (inactive)
COCC(=O)Nc1ccc(Br)cc1,inhibition,at 10 µM unless noted,-1.1% (inactive)
CC(C)Sc1ncnc2c1cnn2-c1ccccc1,inhibition,at 10 µM unless noted,13.3% (inactive)
Cc1nonc1NC(=O)c1oc2ccccc2c1C,inhibition,at 10 µM unless noted,15.3% (inactive)
Cc1cccc(N2C(=O)CC(SC(N)=Nc3ccccc3)C2=O)c1 (stereo not given),inhibition,at 10 µM unless noted,3% (inactive)
COC(=O)c1cc(C(=O)OC)cc(N2C(=O)CC(N3CCN(c4ccccc4)CC3)C2=O)c1 (stereo not given),inhibition,at 10 µM unless noted,9.3% (inactive)
COC(=O)c1ccccc1SC1CC(=O)N(c2cccc(C)c2)C1=O (stereo not given),inhibition,at 10 µM,74.7% (active)
same,inhibition,"triplicate retest, at 20 µM",89.6%
CC(=O)c1ccc(N2Cc3ccccc3C2)cc1,inhibition,at 10 µM unless noted,23% (inactive)
COC(=O)c1ccc(NC(=O)CSc2nncn2-c2cccnc2)cc1,inhibition,at 10 µM unless noted,12.6% (inactive)
COc1ccc(/C=C2\SC(=S)N(CCCC(=O)NC3CCCC3)C2=O)cc1OC,inhibition,at 10 µM unless noted,12.9% (inactive)
Cc1nc(-c2ccccc2)sc1C(=O)/C=C/N(C)C,inhibition,at 10 µM unless noted,32.3% (active)
Cc1ccc(SCC(=O)c2sc(-c3ccccc3)nc2C)cc1,inhibition,at 10 µM unless noted,30.2% (inactive)
CN(C)/C=C/C(=O)c1ccccc1F,inhibition,at 10 µM unless noted,27.1% (inactive)
CCCc1cc(=O)oc2c(C)c(OCC(=O)Nc3ccccn3)ccc12,inhibition,at 10 µM unless noted,16.1% (inactive)
COc1cc(/C=C/C(=O)N2CCc3ccccc3C2)cc(OC)c1OC,inhibition,at 10 µM unless noted,10.3% (inactive)
COc1ccc(OC)c(C(=O)NC(CC(N)=O)c2ccc(N3CCC(N4CCCCC4)CC3)c([N+](=O)[O-])c2)c1 (stereo not given),inhibition,at 10 µM unless noted,11.6% (inactive)
Cc1ccc(C)c(S(=O)(=O)n2cnc3ccccc32)c1,inhibition,at 10 µM unless noted,1.1% (inactive)
Cc1ccc(S(=O)(=O)n2cnc3ccccc32)c(C)c1,inhibition,at 10 µM unless noted,40.9% (active)
COc1ccc(S(=O)(=O)n2cnc3ccccc32)c(C)c1,inhibition,at 10 µM unless noted,2.2% (inactive)
CC1CN(C(=O)c2cc(COc3c(F)cccc3F)on2)CCN1C (stereo not given),inhibition,at 10 µM unless noted,-3.5% (inactive)
Cc1ccc(CNC(=O)CCS(=O)(=O)c2ccc3c(c2)CC(C)N3C(=O)C2CC2)o1 (stereo not given),inhibition,at 10 µM unless noted,20.6% (inactive)
O=C(NC(=O)c1ccccc1)NC(=O)c1ccccc1,inhibition,at 10 µM unless noted,-6% (inactive)
O=C(NCC1CCCO1)/C(=C/c1ccc(Cl)cc1)NC(=O)c1ccccc1 (stereo not given),inhibition,at 10 µM unless noted,22.3% (inactive)
N#C/C(=C/c1ccc(Cl)cc1)NC(=O)c1ccccc1,inhibition,at 10 µM unless noted,43.3% (active)
O=C(Nc1ccccc1Cl)NC1(C(=O)N2CCOCC2)CCCCC1,inhibition,at 10 µM unless noted,7.4% (inactive)
CC1CCC2(CC1)NC(=O)N(CC(=O)c1ccc3c(c1)OCO3)C2=O (stereo not given),inhibition,at 10 µM unless noted,9% (inactive)
Cc1occc1C(=O)N/N=C/c1ccc(-c2cccc([N+](=O)[O-])c2)o1,inhibition,at 10 µM unless noted,11.5% (inactive)
CC[C@H]1OC(=O)[C@H](C)[C@@H](O[C@H]2C[C@@](C)(OC)[C@@H](O)[C@H](C)O2)[C@H](C)[C@@H](O[C@@H]2O[C@H](C)C[C@H](N(C)C)[C@H]2O)[C@](C)(O)C[C@@H](C)[C@@H]2N[C@@H](COCCOC)O[C@H]([C@H]2C)[C@]1(C)O,inhibition,at 10 µM unless noted,75.2% (active)
CCn1c(SCc2cccc(C(=O)O)c2)nnc1-c1ccc(Cl)cc1,inhibition,at 10 µM unless noted,7.1% (inactive)
CCN1/C(=C\c2ccc3ccccc3[n+]2CC)Sc2cc(C)ccc21,inhibition,at 10 µM,77.1% (active)
same,inhibition,"triplicate retest, at 20 µM",81.9%
CCN1/C(=C/c2ccc3ccc(C)cc3[n+]2CC)Sc2ccccc21,inhibition,at 10 µM,87.1% (active)
same,inhibition,"triplicate retest, at 20 µM",107%
CCN1CCN(CCNC(=O)c2ccc(/C=C3/Sc4ccccc4N(Cc4cccc(C)c4)C3=O)cc2)CC1,inhibition,at 10 µM unless noted,12.2% (inactive)
CCN1/C(=C/C(=S)Nc2ccccc2)Sc2ccccc21,inhibition,at 10 µM unless noted,27.1% (inactive)
CCCN1CCn2c3c(c4cc(Br)ccc42)CCCC31 (stereo not given),inhibition,at 10 µM unless noted,15.4% (inactive)
CCN(C(=O)CN1C(=O)/C(=C/c2ccc(F)cc2)SC1=S)C1CCS(=O)(=O)C1 (stereo not given),inhibition,at 10 µM unless noted,4.8% (inactive)
COc1ccc(C(=O)N2CCCCC2C(=O)Nc2ccc(-n3nc(C)cc3C)cc2)o1 (stereo not given),inhibition,at 10 µM unless noted,8.7% (inactive)
Cc1snc(SCc2c(F)cccc2Cl)c1C#N,inhibition,at 10 µM unless noted,6.1% (inactive)
CCC(=C/c1sc2ccc3ccccc3c2[n+]1C)/C=C1\Sc2ccc3ccccc3c2N1C,inhibition,at 10 µM unless noted,42.3% (active)
COc1ccc(/C=N/Nc2ccccc2C(=O)O)cc1,inhibition,at 10 µM unless noted,10.9% (inactive)
CCNC(=O)Nc1ccc(S(=O)(=O)Nc2cnc(C)nc2C)cc1,inhibition,at 10 µM unless noted,18.5% (inactive)
CCOc1ccccc1/C=N/Nc1nc2ccccc2o1,inhibition,at 10 µM unless noted,14.3% (inactive)
COc1ccccc1CCNC(=O)C1CCN(C(=O)/C=C/c2ccccc2)CC1,inhibition,at 10 µM unless noted,16.7% (inactive)
